Experimental data: PubChem BioAssay
Inconclusive results are not listed. Active and inactive are the calls of the source. Cut-off read from the data, not from the text of the source, unless noted: active = inhibition above about 30%; inactive = the rest.

Columns and labels:
[1] = reducers of endogenous Her2 protein level, primary screen, SKBR3 breast tumor cells, AlphaScreen, ATP viability (AID 461;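 active = Her2 level under about 52% in both replicate screens, with viability over 70% of control, limit read from the data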;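 for Her2 level: lower value means less Her2 protein in the cells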;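 for viability: percent of carrier control wells set as 100% viability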); conditions: 18-24 h, measured here: SKBR3 viability, ATP luminescence, at 10 µM
[2] = biological target: Receptor tyrosine-protein kinase erbB-2 (Homo sapiens) (UniProt P04626); assay: as above; conditions: 18-24 h, at 10 µM, stronger effect = lower value
[3] = SK-BR-3 cell growth inhibitors, pilot screen, 24 h, human (AID 572;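 active = viability at or below 10% of carrier control in both of two separate runs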;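 note: compound exposure lasted between 18 and 24 h rather than exactly 24 h; 100% = carrier-treated control wells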); conditions: SK-BR-3 viability, CellTiter-Glo luminescence, at 10 µM, stronger effect = lower value
[4] = HUVEC growth inhibition – cell-based, human, primary screen (AID 575;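 active = viability at or below 30% in both replicate assays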;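 note: 100% = median of untreated cell wells with 0.1% DMSO on each plate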); conditions: HUVEC proliferation, CellTiter-Glo luminescence, 72 h; at 10 µM; stronger effect = lower value
[5] = growth inhibitors of H69AR lung tumor, primary screen, human, duplicate replicates (AID 580;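 active = viability at or under a set limit in both replicates, limit being median viability minus 3 SD, cut at about 48% in these data, passing the limit was not always enough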;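 note: 100% = mean luminescence of untreated wells and 0% = no signal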); conditions: H69AR lung tumor cells viability, ATP luminescence, 72 h; at 10 µM; stronger effect = lower value
[6] = reversal of MRP1-mediated doxorubicin resistance, pilot screen, H69AR cells, doxorubicin co-treatment (AID 601;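 active = viability loss from added drug above about 55%, and viability with drug at most 40%, in both replicates, limit read from the data, passing the limit was not always enough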); conditions: CellTiter-Glo, 72 h, at 10 µM; for differential viability (reversal): stronger effect = higher value
[7] = 384-well plate pilot, post-Golgi transport modulator project, inhibition of yeast transport mutant growth (AID 636; in the data active = inhibition above about 31%); conditions: absorbance 615 nm, about 18 h, stronger effect = higher value
[8] = growth suppression of yeast trafficking mutant, preliminary HTS, modulators of trafficking downstream of Golgi apparatus project, 1536-format plate, OD 615 nm (AID 637); conditions: yeast transport mutant growth, absorbance 615 nm, 18 h; stronger effect = higher value
[9] = OD615 S. cerevisiae growth inhibition, permissive medium, pilot counter-assay, permissive growth control for S. cerevisiae lifespan shortening project (AID 705;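 active = growth inhibition above 25% in both replicates, a cutoff set 3 SD above the mean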); conditions: OD615, 24 h, at 10 µM, stronger effect = higher value
[10] = Restrictive medium S. cerevisiae growth inhibition, OD615, pilot screen of yeast lifespan reduction project, restrictive growth control (AID 706;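 active = growth inhibition above a set limit, 3 SD over mean compound inhibition, in both replicates, cut at about 43% in these data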;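 note: modified DeaD lifespan yeast strain shifted to restrictive glucose medium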); conditions: OD615, 48 h, at 10 µM, stronger effect = higher value
[11] = viability gain of MRP-1-high H69AR cells under doxorubicin, pilot screen, MRP-1 activator project, CellTiter-Glo, duplicate (AID 807;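 active = viability increase at or above a cutoff of the median across tested compounds plus 3 SD, cut at about 8.5% in these data, passing the limit was not always enough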;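 note: compound pretreatment 18-22 h then 72 h combined with doxorubicin; 0% = doxorubicin alone and 100% = vehicle without doxorubicin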); conditions: H69AR viability with doxorubicin, CellTiter-Glo luminescence; at 10 µM; stronger effect = higher value
[12] = growth suppression of beta-catenin knockout HCT116, pilot screen, human colon tumor cells (AID 823;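 active = cell viability at or below a set limit in both duplicate runs, the limit being the all-compound median minus 4 SD, cut at about 23% in these data, passing the limit was not always enough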;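 note: 0% = wells killed by 20 µM Hyamine and 100% = untreated DMSO cell wells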); conditions: CellTiter-Glo, 60 h, at 10 µM, stronger effect = lower value
[13] = growth suppression of PTEN-deleted HCT116, pilot screen, cell-based, HCT116 clonal line, CellTiter-Glo (AID 824;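 active = viability at or below 27.92% in each of two runs, the all-compound median minus 4 SD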;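 note: 0% = 20 µM Hyamine control and 100% = vehicle cell control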); conditions: 60 h, at 10 µM, stronger effect = lower value
[14] = inhibitors of the yeast RAM network, pilot screen, dse1pr::URA3 reporter, 5-FOA selection (AID 869;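 active = inhibition over a set limit, the all-compound mean plus 3 SD, in both replicate runs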;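 note: 0% = DMSO wells with no growth and 100% = 10 µM 1-NA-PP1 with full growth; RAM network block rescues cells from 5-FOA so hits raise OD615 growth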); conditions: S. cerevisiae dse1pr::URA3 5-FOA growth, OD615, 2 d; at 10 µM; stronger effect = higher value; strain carries analog-sensitive mutant Cbk1 kinase
[15] = RAM signaling pathway blockade in yeast – S. cerevisiae, Pdr1DBD-CYC8 efflux-inhibited sensitized strain, primary screen (AID 1298;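 active = RAM network inhibition above 8.4% in each of two replicates, 3 SD over the compound average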;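 note: 0% = DMSO untreated cells without growth and 100% = 10 µM 1-NA-PP1 full growth; higher means more yeast growth rescued from 5-FOA killing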); conditions: S. cerevisiae cbk1-as DSE1-URA3 strain, 5-FOA growth OD615, 2 d; at 50 µM; stronger effect = higher value
[16] = H69AR cells + 2 uM doxorubicin, measured here: viability with 2 uM doxorubicin, stronger effect = lower value
[17] = H69AR cells, compound alone cytotoxicity

Sequence of Receptor tyrosine-protein kinase erbB-2 (Homo sapiens) (P04626 whole entry, looked up): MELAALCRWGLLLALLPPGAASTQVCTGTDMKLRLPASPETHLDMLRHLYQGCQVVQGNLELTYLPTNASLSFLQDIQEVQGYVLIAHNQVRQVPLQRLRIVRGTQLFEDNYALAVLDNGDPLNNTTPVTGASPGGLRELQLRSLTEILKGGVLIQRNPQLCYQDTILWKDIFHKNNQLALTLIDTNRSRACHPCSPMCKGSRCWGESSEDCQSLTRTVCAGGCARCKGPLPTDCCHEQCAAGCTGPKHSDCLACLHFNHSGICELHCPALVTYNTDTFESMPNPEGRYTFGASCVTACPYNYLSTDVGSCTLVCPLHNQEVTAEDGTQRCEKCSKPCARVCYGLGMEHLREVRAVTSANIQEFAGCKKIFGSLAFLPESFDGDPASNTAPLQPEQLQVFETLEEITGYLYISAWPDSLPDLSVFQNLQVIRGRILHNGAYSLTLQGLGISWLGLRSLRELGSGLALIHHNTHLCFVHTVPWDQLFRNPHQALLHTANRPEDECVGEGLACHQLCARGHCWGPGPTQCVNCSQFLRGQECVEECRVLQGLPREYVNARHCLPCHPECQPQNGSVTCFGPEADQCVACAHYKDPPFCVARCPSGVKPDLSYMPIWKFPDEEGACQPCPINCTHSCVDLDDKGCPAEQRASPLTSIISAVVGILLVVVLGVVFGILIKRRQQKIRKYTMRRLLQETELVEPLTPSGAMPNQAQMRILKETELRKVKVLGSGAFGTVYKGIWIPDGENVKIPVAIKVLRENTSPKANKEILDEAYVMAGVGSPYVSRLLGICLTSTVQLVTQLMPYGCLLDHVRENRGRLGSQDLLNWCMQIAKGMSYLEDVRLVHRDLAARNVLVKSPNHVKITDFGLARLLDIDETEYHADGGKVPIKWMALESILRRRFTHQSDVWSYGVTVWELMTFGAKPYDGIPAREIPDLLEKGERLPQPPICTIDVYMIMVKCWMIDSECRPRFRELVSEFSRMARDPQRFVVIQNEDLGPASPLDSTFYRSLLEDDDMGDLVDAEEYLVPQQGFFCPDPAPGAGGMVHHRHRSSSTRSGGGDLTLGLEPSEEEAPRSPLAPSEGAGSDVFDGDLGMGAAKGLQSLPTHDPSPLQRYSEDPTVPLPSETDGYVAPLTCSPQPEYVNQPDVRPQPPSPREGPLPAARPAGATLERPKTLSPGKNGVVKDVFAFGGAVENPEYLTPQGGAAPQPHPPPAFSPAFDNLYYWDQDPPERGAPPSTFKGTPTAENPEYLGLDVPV

SMILES	viability [1] [%]	Her2 level [2]	viability [3]	viability [4]	viability [5]	differential viability (reversal) ([6]; H69AR cells + 2 uM doxorubicin)	viability [6, 16] [%]	viability [6, 17] [%]	inhibition [7]	inhibition [8]	growth inhibition [9]	growth inhibition [10]	viability increase [11]	viability [12]	viability [13]	inhibition [14]	RAM network inhibition [15]
CC1CCCCN1CCNC(=O)c1ccc2c(=O)n(CCc3ccccc3)c(=O)[nH]c2c1 (stereo unspecified)	91	72.5% (inactive)	91% (inactive)	53.6% (inactive)	93.5% (inactive)	12.7% (inactive)	80.8	93.5	-5% (inactive)	1.17% (inactive)	-23.3% (inactive)	-18.5% (inactive)	-4.81% (inactive)	76.9% (inactive)	73.4% (inactive)	1.27% (inactive)	8.68% (inactive)
COCCn1cc(C(=O)c2ccccc2OCC(=O)Nc2cc(C)on2)cc(C#N)c1=O	82.5	115% (inactive)	82.5% (inactive)	89% (inactive)	108% (inactive)	6.63% (inactive)	102	108	-2.76% (inactive)	-1.17% (inactive)	-25.8% (inactive)	-14% (inactive)	-0.5% (inactive)	92.9% (inactive)	99.5% (inactive)	1.68% (inactive)	3.2% (inactive)
Nc1nc2n(n1)C(c1cccc(Br)c1)CC(c1ccccc1)N2 (stereo unspecified)	93.5	103% (inactive)	93.5% (inactive)	82% (inactive)	88.8% (inactive)	-9.83% (inactive)	98.7	88.8	-3.33% (inactive)	0.83% (inactive)	-6.41% (inactive)	12.7% (inactive)	-1.81% (inactive)	97.1% (inactive)	86% (inactive)	1.22% (inactive)	12.1% (inactive)
Cc1ccc(CCP(=O)(O)CN2CCOCC2)cn1	85	87.5% (inactive)	85% (inactive)	101% (inactive)	104% (inactive)	12.3% (inactive)	91.4	104	-7.57% (inactive)	3.61% (inactive)	-11.9% (inactive)	-9.14% (inactive)	0.51% (inactive)	89.2% (inactive)	92.3% (inactive)	0.17% (inactive)	-0.42% (inactive)
CCN1CCN(CCCNC(=O)c2cc3sccc3n2CC)CC1	96.5	120% (inactive)	96.5% (inactive)	99% (inactive)	89.4% (inactive)	-1.6% (inactive)	91	89.4	-0.27% (inactive)	3% (inactive)	-3.32% (inactive)	-3.54% (inactive)	-1.72% (inactive)	96.9% (inactive)	98.6% (inactive)	0.865% (inactive)	1.23% (inactive)
CCOC(=O)N1CCC(NC(=O)c2cc(C(=O)NC3CCCC3)ccc2CO)CC1	97.5	104% (inactive)	97.5% (inactive)	97.4% (inactive)	92.8% (inactive)	5.52% (inactive)	87.3	92.8	-6.8% (inactive)	6% (inactive)	3.62% (inactive)	-3.18% (inactive)	-0.72% (inactive)	92.1% (inactive)	90.2% (inactive)	1.87% (inactive)	1.13% (inactive)
Cc1[nH]c2ccccc2c(=O)c1CN1CCCCC1	99	103% (inactive)	99% (inactive)	101% (inactive)	90.5% (inactive)	-0.56% (inactive)	91.1	90.5	-4.29% (inactive)	-3.67% (inactive)	-17.1% (inactive)	-15.9% (inactive)	-0.38% (inactive)	97.3% (inactive)	105% (inactive)	0.515% (inactive)	-0.21% (inactive)
CCCOc1ccc(C2C(C(=O)OC)=CN(CCOC)C=C2C(=O)OC)cc1	89	92% (inactive)	89% (inactive)	96.4% (inactive)	90.4% (inactive)	-2.27% (inactive)	92.7	90.4	-3.12% (inactive)	3.11% (inactive)	-11.5% (inactive)	12.8% (inactive)	-2.37% (inactive)	81.5% (inactive)	84.4% (inactive)	2.16% (inactive)	5.46% (inactive)
CN(C)c1oc(-c2ccccc2F)nc1C#N	95	99.5% (inactive)	95% (inactive)	82.3% (inactive)	101% (inactive)	11.8% (inactive)	89.5	101	-2.8% (inactive)	6.56% (inactive)	-11.3% (inactive)	-2.67% (inactive)	-0.62% (inactive)	112% (inactive)	106% (inactive)	0.58% (inactive)	3.09% (inactive)
O=C(Nc1nc(-c2ccccn2)cs1)C1CC1	93.5	97.5% (inactive)	93.5% (inactive)	96.1% (inactive)	82% (inactive)	-19.5% (inactive)	101	82	1.07% (inactive)	-3.17% (inactive)	0.675% (inactive)	1.15% (inactive)	0.73% (inactive)	67.3% (inactive)	70.5% (inactive)	0.575% (inactive)	0.89% (inactive)
Cc1cc(C)n2nc(SCc3nc4ccccc4[nH]3)nc2n1	87.5	81% (inactive)	87.5% (inactive)	98.3% (inactive)	95.7% (inactive)	8.56% (inactive)	87.2	95.7	2.13% (inactive)	3.28% (inactive)	-5.58% (inactive)	15.5% (inactive)	-2.9% (inactive)	91.2% (inactive)	95.5% (inactive)	1.77% (inactive)	1.24% (inactive)
Cc1cc(C)n2c(SCCN3C(=O)c4ccccc4C3=O)nnc2n1	90.5	95% (inactive)	90.5% (inactive)	111% (inactive)	105% (inactive)	11.1% (inactive)	94	105	-0.51% (inactive)	7.17% (inactive)	-7.84% (inactive)	-8.13% (inactive)	-0.7% (inactive)	102% (inactive)	98.6% (inactive)	2.08% (inactive)	1.64% (inactive)
Nc1nc2n(n1)C(c1cccc(Br)c1)CC(c1ccc(F)cc1)N2 (stereo unspecified)	85	109% (inactive)	85% (inactive)	98.8% (inactive)	111% (inactive)	-6.81% (inactive)	117	111	-1.03% (inactive)	-6.5% (inactive)	2.49% (inactive)	11.9% (inactive)	0.72% (inactive)	89.3% (inactive)	89.3% (inactive)	0.875% (inactive)	2.61% (inactive)
COc1ccc(N(CC(=O)Nc2ccc3c(c2)OCCO3)S(=O)(=O)c2cccnc2)cc1	91	108% (inactive)	91% (inactive)	104% (inactive)	92.5% (inactive)	4.99% (inactive)	87.5	92.5	-5.13% (inactive)	-3.83% (inactive)	-10.3% (inactive)	0.75% (inactive)	-2.05% (inactive)	102% (inactive)	99.7% (inactive)	1.63% (inactive)	4.76% (inactive)
CCOc1ccc(-c2cc(CCCC(=O)N3CCN(c4ccc(OC)cc4)CC3)no2)cc1	85	104% (inactive)	85% (inactive)	77.8% (inactive)	67.7% (inactive)	-2.52% (inactive)	70.2	67.7	4.1% (inactive)	-2.67% (inactive)	2.23% (inactive)	1.43% (inactive)	-3.39% (inactive)	81.7% (inactive)	82.5% (inactive)	2.54% (inactive)	8.59% (inactive)
CC(=O)c1ccc(OCC(O)CN2CCN(Cc3ccc4c(c3)OCO4)CC2)cc1 (stereo unspecified)	102	102% (inactive)	102% (inactive)	101% (inactive)	88.7% (inactive)	-2.19% (inactive)	90.8	88.7	-6.13% (inactive)	2.5% (inactive)	-5.95% (inactive)	-5.68% (inactive)	-0.65% (inactive)	102% (inactive)	92.4% (inactive)	1.67% (inactive)	1.31% (inactive)
CCn1c(=O)cc(OCC(=O)Nc2nc(C)cs2)c2ccccc21	83.5	84.5% (inactive)	83.5% (inactive)	61.6% (inactive)	94.8% (inactive)	2.11% (inactive)	92.7	94.8	-3.73% (inactive)	-1.67% (inactive)	-10.5% (inactive)	-9.12% (inactive)	-2.41% (inactive)	93.2% (inactive)	86.9% (inactive)	1.33% (inactive)	2.84% (inactive)
O=C(NCC1CCCO1)C1CCN(S(=O)(=O)c2cccc3cccnc23)CC1 (stereo unspecified)	102	93.5% (inactive)	102% (inactive)	112% (inactive)	101% (inactive)	7.45% (inactive)	94	101	-2.53% (inactive)	-2.13% (inactive)	-2.44% (inactive)	12% (inactive)	-1.56% (inactive)	94.2% (inactive)	93.7% (inactive)	1.76% (inactive)	2.72% (inactive)
